High-throughput results deposited in PubChem by National Center for Advancing Translational Sciences (NCATS).
An excerpt weighted towards active compounds, which were near 10% of everything screened.
HPGD inh = qHTS Assay for Inhibitors of HPGD (15-Hydroxyprostaglandin Dehydrogenase); 15-hydroxyprostaglandin dehydrogenase [NAD(+)] (Homo sapiens), P15428; purified HPGD, NADH fluorescence kinetic, PGE2 substrate; Potency, µM, for inactives: top-dose activity change, negative = inhibition, actives largely listed as inhibitors; 150,000 compounds, 4.3% hits; further: potency means the concentration at half of the fitted maximal effect
Target sequence (P15428 whole entry, looked up): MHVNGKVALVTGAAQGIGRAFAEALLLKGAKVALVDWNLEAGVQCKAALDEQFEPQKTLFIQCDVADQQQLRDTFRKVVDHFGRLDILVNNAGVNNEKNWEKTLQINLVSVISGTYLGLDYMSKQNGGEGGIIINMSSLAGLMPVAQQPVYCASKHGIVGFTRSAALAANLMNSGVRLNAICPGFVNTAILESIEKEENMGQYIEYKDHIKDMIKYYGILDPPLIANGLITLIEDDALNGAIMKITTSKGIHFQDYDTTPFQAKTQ
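NADH formation kinetics: reaction with 30 uM PGE2 and 1 mM NAD+ (final), 20 nM enzyme, Tris-HCl pH 8 with Tween 20, after 15 min compound preincubation at room temperature. Fluorescence change, last versus first of five reads.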
LMNA splice mod = qHTS Assay for Modulators of Lamin A Splicing | HeLa LMNA splicing GFP/RFP minigene ratio, 48 h | 200,000 compounds, 0.01% hits | Potency, µM (titrated, usually from 46.1 µM), inactives show at the highest dose ratio change, negative = inhibition, usual class: inhibitors; active means well fitted inhibition curve with a large enough effect in the signal ratio, with a control signal flat, not every such curve was filed as active; inconclusive means small, poorly fitted or top-dose-only effect, or effect the other way, or a change in a side signal; the % refers to the signal ratio; further: potency means the concentration at half of the fitted maximal effect
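Read-out is the ratio of GFP to DsRed2 object intensity, acquired by 488 nm laser-scanning cytometry on HeLa lamin A-EGFP minigene reporter cells. Compound incubation 48 hrs at 37 °C in Opti-MEM with 2% FBS; DMSO 0.5% final.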
ALDH1A1 block = qHTS Assay for Inhibitors of Aldehyde Dehydrogenase 1 (ALDH1A1) | Purified ALDH1A1, NADH fluorescence, propionaldehyde substrate | Aldehyde dehydrogenase 1A1 (Homo sapiens), P00352 | 220,000 compounds, 7.3% hits | AID 1030, 2008 | Potency, µM (titrated, usually from 75.3 µM), for the others: at the highest dose activity, negative = inhibition, hits mostly inhibitors;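 further: potency means the concentration at half of the fitted maximal effect; plate controls were no enzyme wells and a reference inhibitor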
PNC inhibitor = High Content Assay for Compounds that inhibit the Assembly of the Perinucleolar Compartment; PC3M PTB-GFP, PNC prevalence imaging, 16 h; stronger effect = lower value; activity change (PNC), negative = inhibition, % at 10 µM; 140,000 compounds, 3.1% hits;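 active means readout at or below -70, meaning at least 70% loss of cells showing the perinucleolar compartment, a nuclear body marking cancer cells; inconclusive means readout between -30 and a set limit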;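 further: plate controls were DMSO wells for no effect and camptothecin positive control wells for full effect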
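PC3M cells stably expressing PTB-GFP, 750–1000 cells/well, treated 16 h at 37 °C with compound (23 nl of library stock), in duplicate. After paraformaldehyde fixation and Hoechst stain, imaged at 20x; PNC prevalence scored by image analysis.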
12-hLO inh = qHTS Assay for Inhibitors of 12-hLO (12-human lipoxygenase); Potency, µM (series often up to 57.1 µM), inactives show at the top dose activity change, negative = inhibition, hits mostly inhibitors; AID 1452, 2008; purified 12-hLO, xylenol orange hydroperoxide absorbance; Polyunsaturated fatty acid lipoxygenase ALOX12 (Homo sapiens), P18054; 150,000 compounds, 0.12% hits; active means well fitted inhibition curve with a large enough effect; inconclusive means small, poorly fitted or top-dose-only effect; further: potency means the concentration at half of the fitted maximal effect; nearly all actives have a fitted effect of over 55% in size
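Purified human 12hLO (150 nM), preincubated 15 min with compound, then 40 uM arachidonic acid for 30 min, room temperature, Hepes pH 7.0 with 0.01% Triton X-100. Hydroperoxide detected by ferrous iron/xylenol orange; 573/405 nm absorbance ratio gives reaction progress.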
Numbers without * were called inactive; ? = inconclusive; · = not tested or not shown; [ ] = remark or other dose. Unless noted, the call rests on the fitted dose curve; in most records, active means well fitted inhibition curve with a large enough effect (not every such curve was filed as active); inconclusive means small, poorly fitted or top-dose-only effect, or another doubt; inactive means no such curve, though single readings can be large or run the other way. Unless noted, on the % scale 0 is the no-effect control and ±100 the full control effect.

SMILES	HPGD inh	LMNA splice mod	ALDH1A1 block	PNC inhibitor	12-hLO inh
C=CCNC(=O)/C(C#N)=C/c1c(N(Cc2ccccc2)Cc2ccccc2)nc2ccccn2c1=O	-18%	?	7.1µM*	37	-7%
Cc1[nH]nc2c1C(c1ccccc1F)CC(=O)N2 (stereo unspecified)	-18%	-2%	22µM*	-106*	9%
O=C(NCC1CCCO1)c1nc2c(nnn2Cc2ccc(F)cc2)c(=O)[nH]1 (stereo unspecified)	14µM*	14%	1%	-16	-2%
O=[N+]([O-])c1cccc(I)c1	-14%	·	7%	·	1%
Cc1nc(S(=O)(=O)N2CCN(c3ccc(Cl)cc3)CC2)cn1C	·	-5%[46 µM]	·	·	·
CC(C)(C)C(=O)N1CCC(O)(CS(=O)(=O)c2ccc(Cl)c(Cl)c2)CC1	·	5%[46 µM]	0%	·	·
Cc1nnc(N(Cc2ccccc2)C(=O)c2cnccn2)s1	1%	2%	5%	-88*	-2%
O=C(O)/C=C/C(=O)c1ccc(O)cc1	·	·	14µM*	·	·
O=C(CCl)Nc1ccc2c(c1)OCO2	·	·	1.6µM*	·	·
CCN(CC(=O)Nc1ccc(N2CCOCC2)cc1)Cc1nc2ccccc2c(=O)[nH]1	-25%	-1%	22µM*	19	6%
CC(C)Oc1ccc(C(=O)O)cc1	·	·	4%	·	·
O=C(Nc1ccncc1)c1cccc(F)c1	1%	1%	6%	43	4%
CCCC(C(=O)O)N1C(=O)/C(=C/c2cccn2C)SC1=S (stereo unspecified)	18µM*	-18%	-2%	?	?
CCn1c(SCC(=O)N/N=C/c2cc(OC)c(OC)c(OC)c2)nc2ccccc21	-3%	?	25µM*	-16	0%
O=C(O)/C=C(\Oc1ccccc1)C1(O)CCCCC1	·	·	-2%	·	·
COC(=O)/C(=N/Nc1ccccc1C)Sc1nnc(C(O)c2ccccc2)n1-c1ccccc1 (stereo unspecified)	32µM*	-17%	-5%	-7	-3%
Cn1ncc([N+](=O)[O-])c1C(=O)Nc1ccc(-c2nc3ccccc3[nH]2)cc1	-5%	2%	-2%	28	-2%
COc1ccc(C(=O)CN2C(=O)C(C)(C)Oc3ccc(C(=O)N4CCCCCC4)cc32)cc1	8.9µM*	-9%	-9%	-25	-6%
CC1(C)Cc2c(c(=S)nc(-c3ccccc3)n2CCCN2CCOCC2)CO1	-18%	-11%	-5%	-22	0%
O=C(CC(c1cccs1)S(=O)(=O)c1ccccc1)c1ccc(F)cc1 (stereo unspecified)	-1%	-21%	25µM*	-11	3%
Cc1ccc(/C=C/c2onc(C)c2S(=O)(=O)N2CCC(C(=O)NCc3ccc(N(C)C)cc3)CC2)cc1	·	7%[46 µM]	·	·	·
Cc1onc(-c2c(Cl)cccc2Cl)c1C(=O)Nn1cnnc1	-13%	-3%	7%	-107*	3%
COc1ccc(C)cc1NC(=O)c1nnn(CC(=O)Nc2c(C)cccc2C)c1N	·	-3%[46 µM]	·	·	·
Nc1ccc(S(=O)(=O)NNC(=O)C(=O)NNc2ccccc2)cc1	-6%	?	-1%	-10	2%
N=C1S/C(=C\c2ccc(-c3cccc(Cl)c3)o2)C(=O)N1c1nccs1	?	?	6%	-17	2%
Cc1ccccc1CN1C(=O)c2ccccc2Sc2ccc(C(=O)N3CCOCC3)cc21	·	-4%[46 µM]	·	·	·
CCOC(=O)c1ccccc1NC(=O)COc1ccccc1-c1nnc(-c2ccccc2)o1	·	-20%[46 µM]	·	·	·
COc1cccc2cc(C(=O)C3=C(O)C(=O)N(CCN4CCOCC4)C3c3cccs3)oc12 (stereo unspecified)	-11%	6%	25µM*	-3	-3%
CC(=O)N/C(=C/c1ccc2c(c1)OCO2)C(=O)O	·	·	0%	·	·
CNC(=O)CCc1nc(-c2ccc(C(C)(C)C)cc2)no1	-17%	13%	-2%	-10	1%
